Compound activity as filed in PubChem.
HPGD block – inhibitors of human 15-hydroxyprostaglandin dehydrogenase (HPGD). P15428. purified HPGD, NADH fluorescence kinetic, PGE2 substrate. Potency, µM, without a hit: at the top dose activity change, negative = inhibition, actives largely listed as inhibitors. hit rate 4.3% among 150,000. AID 894; further: potency means the concentration at half of the fitted maximal effect
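NADH formation kinetics: reaction with 30 uM PGE2 and 1 mM NAD+ (final), 20 nM enzyme, Tris-HCl pH 8 with Tween 20, after 15 min compound preincubation at room temperature. Fluorescence change, last versus first of five reads.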
NPSR antagonist – neuropeptide S receptor (human) antagonism, cAMP. Q6W5P4. Potency, µM (doses to about 38.3 µM), for the others: top-dose activity change, negative = inhibition, most hits filed as inhibitors. CHO-NPSR cells, cAMP TR-FRET, antagonist mode. hit rate 1% among 220,000; active means well fitted curve in the direction sought with a large enough effect; inconclusive means small, poorly fitted or top-dose-only effect, or another doubt; inactive means no such curve, though single readings can be large; an effect the other way counts as inactive or inconclusive; further: potency means the concentration at half of the fitted maximal effect; nearly all actives have a fitted effect of over 50% in size
IMPase cell inh – membrane-permeable compound that blocks inositol monophosphatase; CHO-M1 cells, IP1 accumulation, HTRF TR-FRET ratio; inhibition (IP1 accumulation), % at 46.1 µM; 120,000 tested, under 10 active; AID 901; active means well fitted curve in the direction sought with a large enough effect in the signal ratio, not every such curve was filed as active; inconclusive means small, poorly fitted or top-dose-only effect, or a change in a side signal; inactive means no such curve, though single readings can be large or run the other way; the % refers to the signal ratio;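 further: cells stimulated with carbachol in lithium chloride buffer; plate controls were DMSO basal wells for no effect and reference inhibitor wells for full effect; higher means more IMPase inhibition seen as more IP1 and lower FRET ratio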
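CHO-M1, 2000 cells/well, cultured 16–30 h; cpd up to 46 uM; carbachol (50 uM solution, stimulation buffer w/ 50 mM LiCl, pH 7.4), 30 min 37C; IP-One TR-FRET, 10 min RT; Ex 320/Em 665, 620; Hill-fit AC50.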
PNC assembly inh – blocks assembly of the perinucleolar compartment; PC3M PTB-GFP, PNC prevalence imaging, 16 h; active compounds read low; activity change (PNC), negative = inhibition, % at 10 µM; hit rate 3.1% among 140,000;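 active means readout at or below -70, meaning at least 70% loss of cells showing the perinucleolar compartment, a nuclear body marking cancer cells; inconclusive means readout between -30 and a set limit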;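 further: plate controls were DMSO wells for no effect and camptothecin positive control wells for full effect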
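Compounds are pinned in duplicate onto adhered PC3M cells stably expressing GFP-tagged PTB and incubated 16 h at 37 C. Cells are then fixed, nuclei stained with Hoechst, and PNC-positive cells counted.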
ALDH1A1 block – blocks purified human ALDH1A1 activity; P00352; Purified ALDH1A1, NADH fluorescence, propionaldehyde substrate; Potency, µM (top dose mostly 75.3 µM), for the others: at the top dose activity, negative = inhibition, usual class: inhibitors; hit rate 7.3% among 220,000; AID 1030;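 further: potency means the concentration at half of the fitted maximal effect; plate controls were no enzyme wells and a reference inhibitor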
Target sequence (P00352 whole entry, looked up): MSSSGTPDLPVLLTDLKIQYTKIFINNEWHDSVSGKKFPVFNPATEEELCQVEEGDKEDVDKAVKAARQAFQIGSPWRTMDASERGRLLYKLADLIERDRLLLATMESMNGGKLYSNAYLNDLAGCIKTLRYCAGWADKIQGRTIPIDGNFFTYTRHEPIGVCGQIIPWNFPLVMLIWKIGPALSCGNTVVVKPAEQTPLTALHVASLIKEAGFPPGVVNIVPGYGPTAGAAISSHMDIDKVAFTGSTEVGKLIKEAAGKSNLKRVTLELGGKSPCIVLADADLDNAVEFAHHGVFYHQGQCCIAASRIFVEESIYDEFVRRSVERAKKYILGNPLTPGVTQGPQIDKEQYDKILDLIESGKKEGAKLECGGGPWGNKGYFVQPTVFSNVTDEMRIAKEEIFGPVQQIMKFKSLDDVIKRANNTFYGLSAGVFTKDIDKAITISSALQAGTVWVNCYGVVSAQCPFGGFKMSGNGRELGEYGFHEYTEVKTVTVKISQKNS
IMPase Li inh – membrane-permeable IMPase blocker, potentiated with lithium | CHO-M1 cells, IP1 TR-FRET (IP-One), carbachol + lithium | Potency, µM (highest dose often 59.4 µM), for the others: at the highest dose activity, negative = IMPase inhibition, actives largely listed as inhibitors | hit rate 0.35% among 210,000; active means well fitted curve in the direction sought with a large enough effect; inconclusive means small, poorly fitted or top-dose-only effect, or another doubt; inactive means no such curve, though single readings can be large; an effect the other way counts as inactive or inconclusive;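 further: IP1 builds up when IMPase is blocked and the TR-FRET signal falls; potency means the concentration at half of the fitted maximal effect; plate controls were basal vehicle for no effect and high inhibitor control for full effect; nearly all actives have a fitted effect of over 50% in size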
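Lithium-sensitised IP1 accumulation assay; M1-expressing CHO cells treated 30 min at 37C with compound. Competitive antibody detection by time-resolved FRET followed a 10 min room-temperature lysis step.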
The depositor's hits bear a star; ? = inconclusive; · = no result shown; [ ] = another dose, or the depositor's remark. A selection: hits, their analogues and other compounds. The true share with any hit is near 11%. Unless noted, the call rests on the fitted dose curve; in most records, active means well fitted inhibition curve with a large enough effect (not every such curve was filed as active); inconclusive means small, poorly fitted or top-dose-only effect, or another doubt; inactive means no such curve, though single readings can be large or run the other way. Unless noted, on the % scale 0 is the no-effect control and ±100 the full control effect.

SMILES | HPGD block | NPSR antagonist | IMPase cell inh | PNC assembly inh | ALDH1A1 block | IMPase Li inh
O=C(/C=C/c1ccc(Cl)cc1)NCc1cccs1 | -18.7% | -1.9% | · | ? | 0.8% | 3.7%
Cc1cc(C=C2C(=O)c3ccccc3C2=O)c(C)n1-c1cccc(C(=O)O)c1 | · | -32.8% | · | · | 10µM* | 4.0%
CC(C)c1onc(C(=O)Nc2sc3c(c2C#N)CCC3)c1[N+](=O)[O-] | · | -26.1% | · | · | 12.6µM* | 0.6%
CC(C)c1ccc(O)c(N)c1 | -20.7% | -0.6%[46.1 µM] | 7.6 | 16.8 | 28.2µM* | 20.1%[38.3 µM]
O=C(O)c1ccc(NC(=S)NC(NC(=O)c2ccco2)C(Cl)(Cl)Cl)cc1 (centres undefined) | -13.6% | -20.6%[46.1 µM] | -6.8 | ? | 39.8µM* | 15.3%[38.3 µM]
CC(C)CC(=O)Nc1cc([N+](=O)[O-])ccc1Cl | -8.0% | 6.1%[46.1 µM] | -5.5 | -19.9 | 1.7% | 3.3%[38.3 µM]
O=C(O)CC(Sc1n[nH]c(=S)s1)C(=O)O (centres undefined) | · | -6.7% | · | · | 12.6µM* | ·
O=C(NCc1ccccc1)C(=O)NCC1OCCN1S(=O)(=O)c1cccs1 (centres undefined) | -2.1% | 7.7% | · | ? | ? | 8.1%
CCOC(=O)c1c(C)oc(NC(=O)CCl)c1C(=O)OCC | · | -6.8% | · | · | 3.55µM* | 1.1%
COc1ccc(-n2c(Cc3cccn3C)nnc2SCC(=O)NCC2CCCO2)cc1 (centres undefined) | -9.2% | -5.8%[46.1 µM] | 3.3 | -10.0 | -13.3% | 25.3%[38.3 µM]
COCCN1C(=O)C(=O)/C(=C(/O)c2ccc3c(c2)OCCO3)C1c1ccc(C(=O)OC)cc1 (centres undefined) | -22.5% | -2.9%[46.1 µM] | ? | 12.1 | -10.8% | ?
CCOC(=O)c1[nH]nc(-c2cc(CC)c(O)cc2O)c1-c1cscn1 | -8.3% | -27.0%[46.1 µM] | -0.1 | -17.5 | 8.91µM* | 32.5%[38.3 µM]
CC(=O)c1nc(N2C(=O)CC(Cc3ccccc3)C2=O)sc1C (centres undefined) | 28.2µM* | 33.9% | · | 13.6 | -1.9% | ?
CCOc1ccc(N2C(=O)CC(Sc3ccccc3C(=O)O)C2=O)c([N+](=O)[O-])c1 (centres undefined) | · | 12.0% | · | · | 1µM* | 5.8%
CS(=O)(=NS(=O)(=O)c1ccc(Cl)cc1)c1ccccc1 (centres undefined) | · | -4.5%[7.67 µM] | · | · | · | ·
O=C(NCC1CCCO1)C(c1ccncc1)N(Cc1ccc(F)cc1)C(=O)CN1C(=O)c2ccccc2S1(=O)=O (centres undefined) | -2.7% | 8.3% | · | 13.6 | 12.6µM* | 2.3%
CCOC(=O)C(CC)Sc1ncnc2nc[nH]c12 (centres undefined) | -8.0% | 3.8%[46.1 µM] | -7.0 | -100.0* | 0.7% | 1.9%
O=C(Cn1cc(C(=O)c2cccs2)c2ccccc21)NCc1ccc2c(c1)OCO2 | -5.2% | -20.8%[46.1 µM] | -1.4 | -9.5 | 14.1µM* | 5.2%[38.3 µM]
O=C(CSc1ccccc1)NCc1ccco1 | 28.2µM* | 2.0%[46.1 µM] | 1.5 | -5.3 | 5.5% | 4.6%
CC(=O)C1=C(c2ccccc2)OC(N)=C(C#N)C1c1ccc(O)cc1 (centres undefined) | -12.2% | 12.3% | · | ? | 20µM* | -2.9%
Cc1c(NC2=NC(C)(C)Cc3ccccc32)c(=O)n(-c2ccccc2)n1C | -6.5% | -8.8%[46.1 µM] | -1.8 | -88.5* | 7.6% | 13.6%
Cc1cc(/C=N/O)c(C)n1-c1ccccc1 | -27.4% | 18.3% | · | 0.0 | -6.9% | -4.5%
O=C(Nc1ccc(O)c(C(=O)O)c1)c1ccc2c(c1)C(=O)N(CC1CCCO1)C2=O (centres undefined) | -27.0% | -5.6%[46.1 µM] | 2.5 | -1.3 | 10µM* | -0.6%[38.3 µM]
CCc1ccc(N(C(=O)Cn2nnc(-c3ccccc3)n2)C(C(=O)NC2CCCCC2)c2ccccn2)cc1 (centres undefined) | -12.1% | -2.9% | · | 18.3 | 9.9% | -8.1%
c1ccc(CO[C@H]2NCCN2Cc2ccccc2)cc1 | -8.2% | · | · | · | 14.4%[13.5 µM] | 7.6%
CC1CC(C)(C)NC(=S)N1CCCC(=O)Nc1ccc(Cl)cc1 (centres undefined) | · | -8.9% | · | · | -0.5% | 8.7%
Cc1cccc(NC(=O)CN2C(=O)c3cccc4cccc2c34)c1C | · | · | -0.8 | · | · | ·
